Sampled rows, rich in hits. Any-hit rate of the full collection: about 3.5%.
FBW7 activator: human FBW7 E3 ligase activation, primary screen; AlphaScreen FBW7–phospho-cyclin E peptide binding, activator screen; 650,000 compounds, 0.13% hits; normalized activity (activation), % at 26.1 µM; Q969H0; in the data active means normalized activity above about 1.9%;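 further: purified mutant Fbw7 with reduced substrate affinity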
GPR151 ag: activates the human receptor GPR151. 650,000 compounds, 1% hits. Q8TDV0. PathHunter beta-arrestin GPR151 cells, luminescence. activation, % at 11.2 µM; in the data active means activation above about 4.9%;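 further: 0% = median of compound wells and 100% = cells with positive control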
Target sequence (Q8TDV0 whole entry, looked up): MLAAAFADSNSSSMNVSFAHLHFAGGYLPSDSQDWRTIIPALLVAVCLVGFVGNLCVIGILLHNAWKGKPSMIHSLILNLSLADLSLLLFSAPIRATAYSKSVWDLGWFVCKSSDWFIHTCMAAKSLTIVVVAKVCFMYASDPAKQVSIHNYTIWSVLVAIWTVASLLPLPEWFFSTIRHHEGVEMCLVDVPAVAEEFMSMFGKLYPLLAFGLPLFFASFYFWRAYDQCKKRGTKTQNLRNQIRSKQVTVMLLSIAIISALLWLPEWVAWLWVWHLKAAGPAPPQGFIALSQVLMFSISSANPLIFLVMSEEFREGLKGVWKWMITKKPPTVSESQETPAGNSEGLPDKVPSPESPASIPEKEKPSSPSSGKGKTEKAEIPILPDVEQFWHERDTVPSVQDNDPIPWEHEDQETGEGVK
TEAD-YAP block: TEAD-YAP interaction inhibition; 640,000 compounds, 1.4% hits; AID 1259422; inhibition, % at 9.12 µM; HEK-TIYL cells, TEAD-Gal4/YAP UAS-luciferase luminescence; in the data active means inhibition above about 32%;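 further: 0% = median of test compound wells and 100% = reference inhibitor wells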
MITF inh: blocks human microphthalmia-associated transcription factor. AlphaScreen MITF homodimerization, bead proximity signal. 650,000 compounds, 0.91% hits. inhibition, % at 2.6 µM. O75030; in the data active means inhibition above about 50%;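 further: 0% = vehicle wells with protein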
Active calls of the source: *.

For COc1ccc(-c2nc(NCc3cccc(C(F)(F)F)c3)c3ncn(-c4ccsc4)c3n2)cn1 the results were FBW7 activator 0, GPR151 ag 3, TEAD-YAP block -3 and MITF inh -8.
`CCOc1ccc(N(CC(=O)Nc2cc(C)[nH]n2)C2=NC3CS(=O)(=O)CC3S2)cc1` (stereo unspecified) gave FBW7 activator -1, GPR151 ag -1, TEAD-YAP block -4 and MITF inh -3.
COc1ccc(CCNC(=O)C(=O)NCc2ccco2)cc1 was read as FBW7 activator 1, GPR151 ag 1, TEAD-YAP block 34* and MITF inh 13.
For Cc1ccc(C(=O)Cn2c(C(=O)OCCO)cc3ccccc32)cc1 the results were FBW7 activator 0, GPR151 ag -1, TEAD-YAP block 34* and MITF inh 13.
For CN(C)c1ccc(/C=C/c2sc3ccc4ccccc4c3[n+]2C)cc1 the results were FBW7 activator 0, GPR151 ag -1, TEAD-YAP block 53* and MITF inh 18.
Screening COc1ccc(Nc2nc(-c3c(C)nc4ccccn34)cs2)cc1 returned FBW7 activator 0, GPR151 ag 1, TEAD-YAP block 62* and MITF inh 0.
`O=[N+]([O-])c1cccc(C=C(c2nnnn2-c2ccccc2)c2nnnn2-c2ccccc2)c1` gave FBW7 activator 0, GPR151 ag 0, TEAD-YAP block 17 and MITF inh 21.
COc1cccc(-c2noc(C3CCCN(C(=O)c4c(OC)cccc4OC)C3)n2)c1 (stereo unspecified) was read as FBW7 activator 0, GPR151 ag -1, TEAD-YAP block 63* and MITF inh 10.
`O=C(C1CCN(Cc2nc3ccccc3[nH]2)CC1)N1CCN(C2CCCCC2)CC1` gave FBW7 activator 0, GPR151 ag 0, TEAD-YAP block -5 and MITF inh 9.
`O=C(N/N=C/c1cccc(O)c1)C1C2CCCCC21` (stereo unspecified) gave FBW7 activator 0, GPR151 ag -1, TEAD-YAP block 60* and MITF inh -4.
For CCCN1CCCc2cc(CN3CCC4(CC3)CC4C(=O)NCc3cccnc3)ccc21 (stereo unspecified) the results were FBW7 activator 0, GPR151 ag 0, TEAD-YAP block -13 and MITF inh 11.
COC(=O)c1nn(-c2ccc(C)c(C)c2)cc1O was read as FBW7 activator 0, GPR151 ag -6, TEAD-YAP block 54* and MITF inh -1.
Screening O=C(COC(=O)c1cc2ccccc2cc1O)c1ccc([N+](=O)[O-])cc1 returned FBW7 activator 0, GPR151 ag 0, TEAD-YAP block 8 and MITF inh 12.
For COCc1cc(CN2CCC(C)CC2)c(O)c2ncccc12 the results were FBW7 activator -1, GPR151 ag 0, TEAD-YAP block 65* and MITF inh 104*.
Cc1nc2ccccn2c1-c1csc(Nc2ccc(Br)cc2Br)n1 was read as FBW7 activator 0, GPR151 ag 0, TEAD-YAP block 55* and MITF inh 2.
O=C1N/C(=C/c2cccn2-c2ccc(F)cc2)C(=O)N1c1ccccc1 was read as FBW7 activator 0, GPR151 ag -2, TEAD-YAP block -2 and MITF inh -6.
Screening NC(=O)c1ccc(Nc2nccc(-c3cccc(Nc4ccccc4)c3)n2)cc1Cl returned FBW7 activator 0, GPR151 ag 0, TEAD-YAP block 36* and MITF inh -2.
For COc1ccc(C2CC(c3c(-c4ccccc4)c4cc(Br)ccc4[nH]c3=O)=NN2C(C)=O)cc1 (stereo unspecified) the results were FBW7 activator 0, GPR151 ag 2, TEAD-YAP block 16 and MITF inh 2.
For Cc1ccc(-c2nc(-c3ccccn3)no2)cc1Cl the results were FBW7 activator 0, GPR151 ag -11, TEAD-YAP block 84* and MITF inh -1.
COc1ccc(/C=C/C(=O)Nc2nc(CN3CCc4ccccc4C3)cs2)cc1OC was read as FBW7 activator 0, GPR151 ag 1, TEAD-YAP block 45* and MITF inh -8.
Screening OC1CCN(Cc2ccc3ccccc3c2)CC1 returned FBW7 activator 0, GPR151 ag 1, TEAD-YAP block 4 and MITF inh -1.
For c1cc(-n2cnc3c(NC4CC4)nc(N4CCC(N5CCOCC5)CC4)nc32)cs1 the results were FBW7 activator 0, GPR151 ag -1, TEAD-YAP block 46* and MITF inh 10.
CCC1=NN2C(=N)/C(=C\c3cccc(OCCOc4cc(C)ccc4C)c3)C(=O)N=C2S1 was read as FBW7 activator 0, GPR151 ag -1, TEAD-YAP block -56 and MITF inh 63*.
COc1cccc(CC(=O)Nc2ccc3ccccc3c2)c1 was read as FBW7 activator 0, GPR151 ag -2, TEAD-YAP block 7 and MITF inh -1.
For COc1cc(CNc2ccc(-c3cccc(C(C)=O)c3)cn2)cc(OC)c1OC the results were FBW7 activator 0, GPR151 ag 2, TEAD-YAP block 34* and MITF inh 13.
For COc1ccc(CC(=O)NCc2ccc(F)cc2)cc1 the results were FBW7 activator 0, GPR151 ag 0, TEAD-YAP block 46* and MITF inh 6.
Screening CCOC(=O)c1[nH]c(C)c(C(=O)Nc2ccccc2OC)c1C returned FBW7 activator 1, GPR151 ag -1, TEAD-YAP block 59* and MITF inh 17.
Screening CCN(CC(=O)O)S(=O)(=O)c1cc(Cl)ccc1Cl returned FBW7 activator 0, GPR151 ag 0, TEAD-YAP block 2 and MITF inh 14.
For CCCCNC(=O)/C(=C/c1ccc(OC)cc1)NC(=O)/C=C/c1ccccc1 the results were FBW7 activator 0, GPR151 ag 0, TEAD-YAP block 12 and MITF inh 3.
Screening CCN(c1ccc(NC(=O)CSc2nccc(=O)[nH]2)cc1)C(C)C returned FBW7 activator 0, GPR151 ag -1, TEAD-YAP block 21 and MITF inh 10.
For COc1cc(O)ccc1/C=N/NC(=O)c1ccccc1Cl the results were FBW7 activator 0, GPR151 ag 0, TEAD-YAP block -17 and MITF inh 1.
`CCCCC[C@@H](O)CC[C@H]1[C@H](O)CC(=O)[C@@H]1CCCCCCC(=O)O` gave GPR151 ag 2 and MITF inh 22.
COc1cccc(C(=O)/C=C/Nc2ccc(F)cc2F)c1 was read as FBW7 activator 0, GPR151 ag -4, TEAD-YAP block 71* and MITF inh 9.
`CCOc1cc(C2C3=C(CC(C)(C)CC3=O)Nc3[nH]c(=O)[nH]c(=O)c32)ccc1O` (stereo unspecified) gave FBW7 activator 0, GPR151 ag 0, TEAD-YAP block -4 and MITF inh -2.
`Cc1cc2nc(-c3cccc(N)c3)oc2cc1C` gave FBW7 activator 0, GPR151 ag -10, TEAD-YAP block 35* and MITF inh 13.
For COc1ccccc1C(=O)Nc1cccc(N2CCC(NCCSC)CC2)c1 the results were FBW7 activator 0, GPR151 ag -1, TEAD-YAP block 47* and MITF inh 12.

Source: PubChem
